Results published in the supplement of paper PMC6992640.
± gives the standard deviation of the averaged measurements.

Experiments:
Assay in all cases: cell viability (% of vehicle); higher = less cytotoxic
Conditions in all cases: 10 µM; 72 h
HCI01 = test system: HCI01 (cells of a triple-negative basal-like breast cancer xenograft)
HCI03 = test system: HCI03 (cells of an ER-positive luminal breast cancer xenograft)
HCI09 = test system: HCI09 (cells of a triple-negative luminal androgen receptor type breast cancer xenograft)
HCI11 = test system: HCI11 (cells of an ER-positive luminal breast cancer xenograft)
HCI13 = test system: HCI13 (cells of an ER-positive luminal breast cancer xenograft)
HCI16 = test system: HCI16 (cells of a triple-negative basal-like breast cancer xenograft)
UCD52 = test system: UCD52 (cells of a triple-negative basal-like breast cancer xenograft)
WHIM2 = test system: WHIM2 (cells of a triple-negative basal-like breast cancer xenograft)
WHIM30 = test system: WHIM30 (cells of a triple-negative basal-like breast cancer xenograft)
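Further: PDX cells carrying CMV promoter-driven luciferase, viability read as total photon flux per second by IVIS imaging following D-luciferin, vehicle control 0.1% DMSO.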

Row | SMILES | cell viability (HCI01) | cell viability (HCI03) | cell viability (HCI09) | cell viability (HCI11) | cell viability (HCI13) | cell viability (HCI16) | cell viability (UCD52) | cell viability (WHIM2) | cell viability (WHIM30)
1 | NC1CCCCC1N.O=C([O-])C(=O)[O-].[Pt+2] (configuration not stated) [Oxaliplatin] | 97.5 ± 3.3 | 108 | 75.7 ± 30 | 114 | 89 ± 12 | 118 | 137 ± 9.3 | 108 ± 14 | 154 ± 2
2 | CC12CCC3=C4CCC(=O)C=C4CCC3C1CCC2(O)CC#N (configuration not stated) [Dienogest] | 178 ± 40 | 124 | 94.3 ± 2.7 | 82.2 | 170 ± 3.3 | 164 | 92.3 ± 3.2 | 105 ± 6.8 | 139 ± 9
3 | Cl.Cl.O=C(O)COCCN1CCN(C(c2ccccc2)c2ccc(Cl)cc2)CC1 (configuration not stated) [Cetirizine DiHCl] | 111 ± 5.7 | 118 | 98.4 ± 0.98 | 103 | 147 ± 6.2 | 116 | 78.6 ± 6.7 | 90.1 ± 1.9 | 109 ± 7.9
4 | CCCCOc1ccc(OCCCN2CCOCC2)cc1.Cl [Pramoxine HCl] | 137.9 ± 0.65 | 103 | 92.4 ± 8.4 | 112 | 83.5 ± 24 | 116 | 79.6 ± 6 | 166 ± 12 | 133 ± 23
5 | CCCOc1ccc(C(=O)OCCN(CC)CC)cc1N.Cl [Proparacaine HCl] | 99.6 ± 12 | 165 | 91 ± 17 | 91.9 | 111 ± 5.8 | 109 | 102 ± 11 | 97.1 ± 7.6 | 114 ± 13
6 | O=C1CCc2ccc(OCCCCN3CCN(c4cccc(Cl)c4Cl)CC3)cc2N1 [Aripiprazole] | 105 ± 16 | 127 | 73.6 ± 6.5 | 82 | 73.33 ± 0.076 | 127 | 73.9 ± 8.9 | 104 ± 6.5 | 122 ± 3.3
7 | CCN1CCN(C(=O)NC(C(=O)NC2C(=O)N3C2SC(C)(C)C3C(=O)[O-])c2ccccc2)C(=O)C1=O.[Na+] (configuration not stated) [Piperacillin Sodium] | 109 ± 7.5 | 91.8 | 76.1 ± 26 | 92.6 | 88.4 ± 1.3 | 111 | 108 ± 17 | 105 ± 18 | 152 ± 15
8 | CC(OC1OCCN(Cc2nc(=O)[nH][nH]2)C1c1ccc(F)cc1)c1cc(C(F)(F)F)cc(C(F)(F)F)c1 (configuration not stated) [Aprepitant] | 81 ± 48 | 91.5 | 77.5 ± 16 | 86.9 | 35.8 ± 4.5 | 66.1 | 75.3 ± 3.8 | 100 ± 11 | 83.6 ± 3.1
9 | CCn1cc(C(=O)O)c(=O)c2ccc(C)nc21 [Nalidixic acid] | 86 ± 19 | 114 | 96.6 ± 10 | 92.1 | 113 ± 3 | 103 | 79 ± 6.3 | 87.7 ± 7.2 | 112 ± 12
10 | CC(=O)Oc1cc2c(s1)CCN(C(C(=O)C1CC1)c1ccccc1F)C2.Cl (configuration not stated) [Prasugrel hydrochloride] | 140 ± 12 | 137 | 109 ± 14 | 120 | 74.2 ± 5.5 | 149 | 110 ± 20 | 110.1 ± 0.98 | 133 ± 10
11 | CCCC1CC(C(=O)NC(C(C)Cl)C2OC(SC)C(O)C(O)C2O)N(C)C1.Cl (configuration not stated) [Clindamycin HCl] | 101 ± 7.5 | 122 | 99.45 ± 0.17 | 104 | 88.2 ± 19 | 142 | 117 ± 2.3 | 106 ± 33 | 122 ± 2.6
12 | CC(=O)OC1(C(C)=O)CCC2C3C=C(Cl)C4=CC(=O)C5CC5C4(C)C3CCC21C (configuration not stated) [Cyproterone Acetate] | 88.6 ± 12 | 112 | 73.1 ± 17 | 87.1 | 145 ± 8 | 110 | 89.2 ± 7.3 | 116 ± 34 | 128 ± 7.7
13 | CC(=O)N(c1onc(C)c1C)S(=O)(=O)c1ccc(N)cc1 [Sulfisoxazole Acetyl] | 90.9 ± 1.4 | 116 | 90.9 ± 11 | 95.7 | 95.2 ± 3.5 | 104 | 92.77 ± 0.54 | 106 ± 3.9 | 103 ± 1.9
14 | CC1CCOC2Cn3cc(C(=O)NCc4ccc(F)cc4F)c(=O)c(O)c3C(=O)N12 (configuration not stated) | 133 ± 25 | 110 | 139 ± 35 | 137 | 74.39 ± 0.7 | 124 | 139 ± 20 | 120 ± 15 | 176 ± 20
15 | CCCC(CCC)C(=O)O [Valproic acid] | 102 ± 13 | 121 | 133 ± 28 | 103 | 143 ± 3.3 | 106 | 95.8 ± 6.9 | 95.6 ± 7.5 | 83.36 ± 0.16
16 | CC(=O)[N-]S(=O)(=O)c1ccc(N)cc1.[Na+] [Sulfacetamide Sodium] | 98.2 ± 1.3 | 86.1 | 87.3 ± 15 | 104 | 96.8 ± 5.9 | 79.7 | 72.9 ± 1.1 | 85.757 ± 0.01 | 109 ± 3.1
17 | COc1c(N2CCNC(C)C2)c(F)cc2c(=O)c(C(=O)O)cn(C3CC3)c12 (configuration not stated) [Gatifloxacin] | 99.3 ± 31 | 81.1 | 75 ± 10 | 124 | 82.6 ± 7.6 | 92.2 | 140 ± 6.7 | 59.6 ± 23 | 124 ± 24
18 | CCCCOc1cc(C(=O)OCCN(CC)CC)ccc1N.Cl [Oxybuprocaine HCl] | 162 ± 33 | 99.6 | 83.9 ± 11 | 88.8 | 95.5 ± 34 | 149 | 90 ± 31 | 126 ± 24 | 189 ± 3.2
19 | Nc1nc(=O)n(C2CSC(CO)O2)cc1F (configuration not stated) [Emtricitabine] | 105 ± 9.3 | 153 | 104 ± 12 | 107 | 113 ± 11 | 94.6 | 79.81 ± 0.75 | 90 ± 8.8 | 98.1 ± 1.3

Row | SMILES | cell viability (HCI01) | cell viability (HCI03) | cell viability (HCI09) | cell viability (HCI11) | cell viability (HCI13) | cell viability (HCI16) | cell viability (UCD52) | cell viability (WHIM2) | cell viability (WHIM30)
20 | CC(C)NCC(O)c1ccc(NS(C)(=O)=O)cc1.Cl (configuration not stated) [Sotalol hydrochloride] | 102 ± 11 | 150 | 109 ± 2.9 | 111 | 126 ± 18 | 144 | 116 ± 4.6 | 110 ± 5.1 | 118 ± 2.6
21 | CCc1ccc(CCOc2ccc(CC3SC(=O)NC3=O)cc2)nc1 (configuration not stated) [Pioglitazone] | 93 ± 44 | 118 | 123 ± 30 | 104 | 135 ± 16 | 133 | 106 ± 8.1 | 106 ± 21 | 171 ± 1.9
22 | COc1cc(Nc2ncc(F)c(Nc3ccc4c(n3)N(COP(=O)([O-])[O-])C(=O)C(C)(C)O4)n2)cc(OC)c1OC.[Na+].[Na+] [R788 disodium] | 86.4 ± 12 | 76.8 | 95.4 ± 11 | 86.8 | 86.4 ± 11 | 64.5 | 58 ± 4 | 79.4 ± 16 | 91.9 ± 3.2
23 | Nc1ncnc2c1ncn2C1OC(CO)C(O)C1O (configuration not stated) [Adenosine] | 99.7 ± 3.6 | 123 | 90.4 ± 15 | 96.9 | 66.2 ± 4.5 | 97.7 | 95.7 ± 3.5 | 121 ± 34 | 124 ± 16
24 | CN1CCCN=C1C=Cc1cccs1.O=C(O)c1cc2ccccc2c(Cc2c(O)c(C(=O)O)cc3ccccc23)c1O [Pyrantel Pamoate] | 82.3 ± 44 | 117 | 114 ± 12 | 101 | 146 ± 13 | 109 | 99.5 ± 12 | 95.8 ± 17 | 130 ± 3
25 | Brc1c(NC2=NCCN2)ccc2nccnc12.O=C(O)C(O)C(O)C(=O)O [Brimonidine Tartrate] | 123 ± 9.2 | 125 | 78 ± 4.6 | 89.9 | 88.5 ± 4.5 | 124 | 90.8 ± 10 | 125 ± 25 | 98.4 ± 1.3
26 | CC(=O)Nc1ccc(O)cc1 [Acetaminophen] | 93.9 ± 24 | 101 | 98.4 ± 7.2 | 80.4 | 116 ± 14 | 126 | 102 ± 6.9 | 92.71 ± 0.48 | 97.4 ± 3.5
27 | Cc1nc2c([nH]1)CCN(C(=O)c1ccc(NC(=O)c3ccccc3-c3ccccc3)cc1)c1ccccc1-2.Cl [Conivaptan HCl] | 111 ± 18 | 83.3 | 60.4 ± 7.1 | 85.3 | 99.5 ± 17 | 106 | 71.7 ± 2.5 | 104 ± 22 | 141 ± 2
28 | Cl.Nc1c2c(nc3ccccc13)CCCC2 [Tacrine hydrochloride] | 81.8 ± 14 | 119 | 90.7 ± 4.3 | 97 | 87.7 ± 6.4 | 98.3 | 96.6 ± 4.1 | 76.3 ± 2.9 | 87.06 ± 0.45
29 | CCN(CC)CCOC(=O)C(c1ccccc1)c1ccccc1.Cl [Adiphenine HCl] | 93.1 ± 17 | 129 | 99.2 ± 22 | 94.9 | 57.1 ± 3.2 | 110 | 92.2 ± 7.6 | 92.4 ± 9.5 | 117 ± 17
30 | Cc1cn(C2C=CC(CO)O2)c(=O)[nH]c1=O (configuration not stated) [Stavudine (d4T)] | 112 ± 12 | 115 | 110 ± 14 | 91 | 82.13 ± 0.67 | 117 | 104 ± 11 | 95.9 ± 9.4 | 127 ± 5
31 | Clc1ccc2c(c1)C(N1CCNCC1)=Nc1ccccc1O2 [Amoxapine] | 96.5 ± 15 | 104 | 87.5 ± 8.7 | 85 | 88 ± 2.5 | 94.9 | 100 ± 40 | 91.7 ± 7.3 | 197 ± 18
32 | COc1cc(C(C)=O)ccc1OCCCN1CCC(c2noc3cc(F)ccc23)CC1 [Iloperidone] | 153 ± 25 | 101 | 117 ± 19 | 103 | 121 ± 14 | 172 | 88.2 ± 1.8 | 106 ± 6 | 122.82 ± 0.035
33 | CCNC1CC(N)C(OC2OC(CN)=CCC2N)C(O)C1OC1OCC(C)(O)C(NC)C1O.CCNC1CC(N)C(OC2OC(CN)=CCC2N)C(O)C1OC1OCC(C)(O)C(NC)C1O.O=S(=O)(O)O.O=S(=O)(O)O.O=S(=O)(O)O.O=S(=O)(O)O.O=S(=O)(O)O (configuration not stated) [Netilmicin Sulfate] | 99.3 ± 34 | 125 | 125 ± 46 | 111 | 98.3 ± 2.5 | 138 | 120 ± 18 | 115.7 ± 1.1 | 138 ± 28
34 | OCCOCCN1CCN(C2=Nc3ccccc3Sc3ccccc32)CC1 [Quetiapine] | 122 ± 13 | 109 | 94.9 ± 23 | 94.1 | 116 ± 8.1 | 94.1 | 101 ± 4 | 104 ± 5.5 | 131 ± 13
35 | Br.Br.Br.Br.Br.Cc1cc(N2CCN(C3CNC(C(=O)N4CCSC4)C3)CC2)n(-c2ccccc2)n1.Cc1cc(N2CCN(C3CNC(C(=O)N4CCSC4)C3)CC2)n(-c2ccccc2)n1 (configuration not stated) [Teneligliptin hydrobromide] | 111 ± 3.1 | 95.2 | 82.5 ± 13 | 71.5 | 79.96 ± 0.58 | 88.2 | 82 ± 1.3 | 99 ± 20 | 88.4 ± 3.9
36 | CC12CCC(O)CC1=CCC1C2CCC2(C)C(c3cccnc3)=CCC12 (configuration not stated) [Abiraterone] | 138 ± 7.1 | 168 | 86.1 ± 4.6 | 76.6 | 145 ± 42 | 111 | 94.1 ± 9.2 | 131 ± 6.1 | 156 ± 22
37 | CC(O)(P(=O)(O)O)P(=O)(O)O [Etidronate] | 94.3 ± 15 | 96.6 | 94.9 ± 14 | 85.2 | 107.1 ± 0.89 | 92.3 | 75 ± 5.3 | 150 ± 2.7 | 111 ± 11
38 | Cc1cc(=O)n(-c2ccccc2)n1C [Antipyrine] | 110 ± 15 | 131 | 101 ± 10 | 103 | 88.6 ± 1.1 | 95.9 | 98.2 ± 7.5 | 106 ± 30 | 125 ± 11
